# In the OligoGym collection:
# Assays:
# Assay in all cases: pooled miR-30 sensor sort-seq; sequence = guide strand
# Conditions in all cases: shRNA
# PRR3 = molecular target: PRR3
# PRRX2 = molecular target: PRRX2
# PRR5 = molecular target: PRR5
# PRPS2 = molecular target: PRPS2
# PRSS27 = molecular target: PRSS27
# PSKH2 = molecular target: PSKH2
# PTBP2 = molecular target: PTBP2
# PYROXD1 = molecular target: PYROXD1
# RAB11A = molecular target: RAB11A
# QSOX1 = molecular target: QSOX1
# QSER1 = molecular target: QSER1
# RAD9A = molecular target: RAD9A
# RBM28 = molecular target: RBM28
# RBM15B = molecular target: RBM15B
# RBFOX1 = molecular target: RBFOX1
# RBM12B = molecular target: RBM12B
# RBMY1E = molecular target: RBMY1E
# RDH8 = molecular target: RDH8
# RET = molecular target: RET
# RGS9 = molecular target: RGS9
# RILPL1 = molecular target: RILPL1
# RIN3 = molecular target: RIN3
# RIMKLA = molecular target: RIMKLA
# RIT1 = molecular target: RIT1
# Further: reference of the scale not given here.
sequence,measurement,setting,value
TCTGCATTGACTCCCCACCAAC,sensor-assay potency score (higher = more potent),PRR3,-1.61
TTGGTTTTAATACACAAACTAA,sensor-assay potency score (higher = more potent),PRRX2,-1.05
TTGAGCAGCGAGGCAGAGCGGC,sensor-assay potency score (higher = more potent),PRRX2,-1.11
TAACTCTGCACCAGTCACCCAA,sensor-assay potency score (higher = more potent),PRR3,-0.887
TTGGCCTTGAGACGGAGGCTGG,sensor-assay potency score (higher = more potent),PRRX2,-0.803
TTCTTCTTCCGCTTGGCGGCGC,sensor-assay potency score (higher = more potent),PRRX2,-0.268
TGATCCTGGAGGACCTCTGTGA,sensor-assay potency score (higher = more potent),PRR3,-0.51
TTCTGTCCCTCATAGAAGCGAA,sensor-assay potency score (higher = more potent),PRR5,-1.06
TTGTCCTTTTTATCTTGTCGGG,sensor-assay potency score (higher = more potent),PRPS2,-0.968
TTTGTCTTCCATAACCTGGGGG,sensor-assay potency score (higher = more potent),PRR3,0.295
TAGGGTGGCACTGTGCTGTAGG,sensor-assay potency score (higher = more potent),PRRX2,0.726
TTGGTAGCCAAACTCGGTGTCT,sensor-assay potency score (higher = more potent),PRSS27,-0.152
TTTGTCTATAAAGTCCTTCGCC,sensor-assay potency score (higher = more potent),PSKH2,-0.325
TTTTCGACTCTTCACCTGGATG,sensor-assay potency score (higher = more potent),PSKH2,-1.22
TTAAAGTCAGATCTATTCCTAA,sensor-assay potency score (higher = more potent),PTBP2,0.0356
TTAATTCATGATCTGAACCTAA,sensor-assay potency score (higher = more potent),PYROXD1,-0.379
TAGAGTCTCCTGAACTCGCTGC,sensor-assay potency score (higher = more potent),PYROXD1,0.751
TTTCAATGAATGACAAACCATT,sensor-assay potency score (higher = more potent),RAB11A,-1.27
TTATTTCTCGCAAAGAATCCAT,sensor-assay potency score (higher = more potent),QSOX1,-0.0879
TTGAATAACATGACCTTCCATC,sensor-assay potency score (higher = more potent),QSER1,-0.458
TTATCTGCTTTAGATTTGCTTC,sensor-assay potency score (higher = more potent),PYROXD1,-0.93
TAGCGCAGTCTCGGCAGCCGAA,sensor-assay potency score (higher = more potent),QSOX1,-1.38
TTTAGCTTTAGTAAGCTGTTTC,sensor-assay potency score (higher = more potent),PYROXD1,-0.591
TTCATTATCAACTTTATCTGAT,sensor-assay potency score (higher = more potent),QSER1,0.462
TACTACTAGAAACAAACTCTTG,sensor-assay potency score (higher = more potent),QSER1,-0.942
TTGTGGCTAGACCAGAGCCAGA,sensor-assay potency score (higher = more potent),QSOX1,-1.92
TTGAAGAACCTCACAGTCGGGA,sensor-assay potency score (higher = more potent),QSOX1,0.0825
TTCCGGAACAGCAGGTAGCAAG,sensor-assay potency score (higher = more potent),QSOX1,-1.46
TTGTCTGAAAAGCAGCTTCTAC,sensor-assay potency score (higher = more potent),RAB11A,-1.05
TTGATTGTTCTTCAACATCGAA,sensor-assay potency score (higher = more potent),PYROXD1,-0.89
TTGCTTCTGAGAAACAATGCGG,sensor-assay potency score (higher = more potent),RAB11A,-0.544
TTGAAGTCTCTGCAGACTGCAC,sensor-assay potency score (higher = more potent),QSOX1,-0.833
TTTCTTGATGCTGATAACCATC,sensor-assay potency score (higher = more potent),QSER1,-1.25
TATTGTTTTTCCATCAACCTGG,sensor-assay potency score (higher = more potent),RAB11A,0.22
TACATTTTGCCGAGCTGCCTGC,sensor-assay potency score (higher = more potent),QSOX1,-0.913
TTTAATAACACTACATTCTCGA,sensor-assay potency score (higher = more potent),QSER1,0.61
TATAGCTCGATATCGCTCTTGC,sensor-assay potency score (higher = more potent),RAB11A,0.186
TAGATTTGCTTCTAGCTTCCTT,sensor-assay potency score (higher = more potent),PYROXD1,0.523
TACATTTGTAGAGTCTAGGGCC,sensor-assay potency score (higher = more potent),RAB11A,0.146
TACAACTGTATTTTCTCTGGAT,sensor-assay potency score (higher = more potent),QSER1,0.0285
TAACTTGATCTTCAAGACGGGA,sensor-assay potency score (higher = more potent),QSER1,-1.26
TATATTTAAATCTCAGACCTGG,sensor-assay potency score (higher = more potent),RAB11A,0.396
TTTGTGCTGGGACAGGTCCAGA,sensor-assay potency score (higher = more potent),QSOX1,-1.47
TGATTGTTCTTCAACATCGAAT,sensor-assay potency score (higher = more potent),PYROXD1,-0.94
TTTAAAGTAAAATACAACCGAT,sensor-assay potency score (higher = more potent),PYROXD1,-0.96
TAACTCAATACAGTCATTCATT,sensor-assay potency score (higher = more potent),PYROXD1,-0.8
TATAAGTTGATTCTTGAGCATT,sensor-assay potency score (higher = more potent),QSER1,-1.01
TTAAAGTAAAATACAACCGATT,sensor-assay potency score (higher = more potent),PYROXD1,-0.766
TTCATCTGTAGGAACTGCCCTG,sensor-assay potency score (higher = more potent),RAB11A,0.239
TACTCTTCGTTATTTCTCGCAA,sensor-assay potency score (higher = more potent),QSOX1,-0.156
TTATAGCTCGATATCGCTCTTG,sensor-assay potency score (higher = more potent),RAB11A,-0.642
TTGAATTTGATAGATAACTATG,sensor-assay potency score (higher = more potent),QSER1,-0.94
TTTATCAGAAGTAGCATCCAAA,sensor-assay potency score (higher = more potent),QSER1,-0.195
TAAGCGGTATAGAAGGACCTGG,sensor-assay potency score (higher = more potent),QSOX1,-0.156
TTGAACTGTAGGCTTGAGGAGT,sensor-assay potency score (higher = more potent),QSER1,-0.462
TATTTCTCGCAAAGAATCCATC,sensor-assay potency score (higher = more potent),QSOX1,-1.27
TATTTGATCGTGCTGTTCCTGG,sensor-assay potency score (higher = more potent),QSER1,-0.0695
ATGAATAGGAACCACATTGTTG,sensor-assay potency score (higher = more potent),RAB11A,-1.36
TTTTTCCACCGTCTTCTCCAGC,sensor-assay potency score (higher = more potent),RAD9A,-1.2
TTCTTCACCTTCGTCGTCTGAA,sensor-assay potency score (higher = more potent),RBM28,-0.116
TGTGACACAAACATGACGCTGG,sensor-assay potency score (higher = more potent),RBM15B,0.96
TTACATAATATAGCACTCTGGA,sensor-assay potency score (higher = more potent),RBFOX1,-0.421
TTGCACAGCTTTATCCTCTTGC,sensor-assay potency score (higher = more potent),RBM28,0.184
TTAAGTGAACATAAAATCCAAG,sensor-assay potency score (higher = more potent),RBM12B,-0.9
TTATTCATTATCTAGCATCTGT,sensor-assay potency score (higher = more potent),RBFOX1,0.299
TTTTGTTTGAGACTTGCACAGC,sensor-assay potency score (higher = more potent),RBM28,-0.43
TTTGACGTGATCAATGGTCCGA,sensor-assay potency score (higher = more potent),RBM15B,0.695
TTTAATATCCAACTGATCTTAC,sensor-assay potency score (higher = more potent),RBFOX1,-0.633
TTATATTGTTCGACCAGCTGGT,sensor-assay potency score (higher = more potent),RBM28,0.168
TAATTGAAGAGCCATATCCAGA,sensor-assay potency score (higher = more potent),RBM12B,-1.22
TTGGTCTGGAACCCGGTCCATG,sensor-assay potency score (higher = more potent),RBM28,-1.16
TTGTCATCTACAGCCTTTGGGA,sensor-assay potency score (higher = more potent),RBM28,-0.978
TTTCTTGGCAACAGTCACGTTG,sensor-assay potency score (higher = more potent),RBM28,-0.362
TTTTTGTGAAACATGTCCGGGC,sensor-assay potency score (higher = more potent),RBM12B,0.0214
TCGTGTGACCTCGTCAAGCTTG,sensor-assay potency score (higher = more potent),RBM15B,-1.02
ATTTTTGTGAAACATGTCCGGG,sensor-assay potency score (higher = more potent),RBM12B,-0.845
TATGACATTTAAGACCTCCTGA,sensor-assay potency score (higher = more potent),RBM12B,0.971
TAAGTCTTGAAGATTACCGATG,sensor-assay potency score (higher = more potent),RBM12B,-1.18
TTGACCAAACATTTGTCTGAGG,sensor-assay potency score (higher = more potent),RBFOX1,-0.662
TATTTGTCATTACACGTGCTGT,sensor-assay potency score (higher = more potent),RBFOX1,-1.1
TTGTGACACAAACATGACGCTG,sensor-assay potency score (higher = more potent),RBM15B,-1.03
TAAGTCTTAATAACACCTCTGT,sensor-assay potency score (higher = more potent),RBM12B,0.203
TAATAGGAGTTACTCTACCTGA,sensor-assay potency score (higher = more potent),RBM12B,-0.42
TTGACGTGATCAATGGTCCGAA,sensor-assay potency score (higher = more potent),RBM15B,0.476
TTGCTGAGGGAGTTGCTGCTGG,sensor-assay potency score (higher = more potent),RBM15B,-0.717
TTATACTGTATCGAAACTGAAT,sensor-assay potency score (higher = more potent),RBM12B,-1.19
TAGATCTTTAATAGCAGCCATA,sensor-assay potency score (higher = more potent),RBM12B,-1.64
TCCACTAGTAGCACTCAGCAGC,sensor-assay potency score (higher = more potent),RBM28,-1.24
TTATTTGTCATTACACGTGCTG,sensor-assay potency score (higher = more potent),RBFOX1,0.199
TATAGGCAAAGCTATCTCCTTT,sensor-assay potency score (higher = more potent),RBM15B,-0.598
TTTTGTGACACAAACATGACGC,sensor-assay potency score (higher = more potent),RBM15B,0.652
TATCTCTCTCTAGTGACCCTGA,sensor-assay potency score (higher = more potent),RBM12B,0.0397
TTCTAGAACTTAACAACTCCAC,sensor-assay potency score (higher = more potent),RBFOX1,-0.286
TTTTCCTAGATACCTGCTCGGA,sensor-assay potency score (higher = more potent),RBM28,-0.748
TTTTTCAACACCAGAAGCCCAT,sensor-assay potency score (higher = more potent),RBM15B,0.0926
TTTTTATTCATTATCTAGCATC,sensor-assay potency score (higher = more potent),RBFOX1,-0.945
TTTAAAATAACTGCTTTTGTGA,sensor-assay potency score (higher = more potent),RBM15B,-0.54
TAGTCTTCTGCATTTCTGCCTT,sensor-assay potency score (higher = more potent),RBM12B,-0.412
TAAGAGGACCGCATAGCCGTTG,sensor-assay potency score (higher = more potent),RBM15B,-0.808
TTTCTCGGGAACTTCGACGATT,sensor-assay potency score (higher = more potent),RBMY1E,-0.472
TAACTTGAGCTACCACATGCTT,sensor-assay potency score (higher = more potent),RBMY1E,-1.09
TTCTGCATGGCAGCAAGGCTGA,sensor-assay potency score (higher = more potent),RDH8,-1.12
TTAAGCATATCTGAAAACCAAA,sensor-assay potency score (higher = more potent),RET,-1.63
TTGAACTCCACCACGGCGCTGG,sensor-assay potency score (higher = more potent),RET,0.715
TTGTTTCTTGACTTCATTCGGA,sensor-assay potency score (higher = more potent),RGS9,0.389
TTGAGAATGAGATTCTTGGGGT,sensor-assay potency score (higher = more potent),RGS9,0.816
TCATCTATTAGAAACAGTGATA,sensor-assay potency score (higher = more potent),RILPL1,-1.01
TTTGCCAACAACTGGAACCGGA,sensor-assay potency score (higher = more potent),RIN3,-0.35
TATTCGGTTTTCCTCTTCCATT,sensor-assay potency score (higher = more potent),RILPL1,-1.63
AAGCATAGAGCCTATGACCTGG,sensor-assay potency score (higher = more potent),RIMKLA,0.485
TTCAGGGTGCATCTGCACCGAG,sensor-assay potency score (higher = more potent),RILPL1,-0.831
TTGGCGCGGATCTCGTCGCGTT,sensor-assay potency score (higher = more potent),RILPL1,-1.09
TTGAGGTCTGACTTGTTTCCCA,sensor-assay potency score (higher = more potent),RIT1,-0.117
TTGAGCTGGGTCATCATGGTGC,sensor-assay potency score (higher = more potent),RIN3,0.23
TTGCCAACAACTGGAACCGGAC,sensor-assay potency score (higher = more potent),RIN3,-1.3
TTTGGCTTAAAGAAGCTTGTGT,sensor-assay potency score (higher = more potent),RILPL1,0.806
TTGCGCTCCTTCTCGATGCGGT,sensor-assay potency score (higher = more potent),RILPL1,-0.346
TGTCTGACTGCACTGAGGGTGT,sensor-assay potency score (higher = more potent),RIMKLA,-0.858
TTTCACTAGAGGTAGACCCACT,sensor-assay potency score (higher = more potent),RIMKLA,-0.539
ATCTCCTGCAGCATCTCCGTGC,sensor-assay potency score (higher = more potent),RIN3,-0.98
